Screening data from PubChem BioAssay.
G9a inh = inhibitors of human histone lysine methyltransferase G9a. G9a H3K9 monomethylation, AlphaScreen, 2 h. Potency, µM (highest dose often 102 µM), most hits filed as inhibitors. actives 8.8% (n = 350,000). AID 504332. Q96KQ7; further: nearly all actives have a fitted effect of over 75% in size
Target sequence (Q96KQ7 913-1193 limits assumed): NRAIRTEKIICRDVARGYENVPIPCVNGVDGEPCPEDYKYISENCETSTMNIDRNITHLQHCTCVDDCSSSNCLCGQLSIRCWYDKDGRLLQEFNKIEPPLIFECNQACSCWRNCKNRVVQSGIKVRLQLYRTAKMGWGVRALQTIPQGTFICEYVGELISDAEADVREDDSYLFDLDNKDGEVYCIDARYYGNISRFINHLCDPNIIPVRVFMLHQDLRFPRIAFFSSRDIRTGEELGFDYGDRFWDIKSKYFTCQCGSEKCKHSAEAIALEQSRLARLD
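AlphaScreen detection with an anti-monomethyl H3K9 antibody quantified product after a 2 h room-temperature reaction containing 500 nM biotinylated H3K9 peptide, 20 µM SAM and 20 nM enzyme, which had been preincubated 15 min with compound.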
JMJD2A Tudor = blocks the human JMJD2A Tudor domain; AlphaScreen JMJD2A-Tudor / H3K4me3 peptide binding; Potency, µM (top dose mostly 114 µM), hits mostly inhibitors; actives 4.4% (n = 390,000); further: nearly all actives have a fitted effect of over 50% in size
BAZ2B inh = blocks human BAZ2B. actives 4.4% (n = 360,000). AID 504333. Q9UIF8. AlphaScreen BAZ2B-H3K14Ac peptide displacement. Potency, µM (top dose mostly 114 µM), actives largely listed as inhibitors; further: nearly all actives have a fitted effect of over 60% in size
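Multi-concentration screen (max 110 uM) measuring displacement of acetylated histone H3 peptide from BAZ2B by AlphaScreen, using 50 nM protein, 50 nM peptide and 10 ug/mL streptavidin donor plus Ni-chelate acceptor beads.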
Sfp PPTase inh = inhibitors of Bacillus subtilis Sfp phosphopantetheinyl transferase | actives 3.5% (n = 310,000) | Biochemical Sfp PPTase activity, qHTS | Potency, µM, hits mostly inhibitors;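 further: the enzyme is Sfp with the accession as filed and its product quenches rhodamine fluorescence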
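Fluorescence-quenching assay with 15 nM Sfp, 5 uM rhodamine-CoA and 12.5 uM BHQ-2-labelled ybbR peptide in pH 7.6 Hepes/MgCl2 buffer. Enzyme was pre-incubated with compound for 15 min at room temperature. Rate was taken from the 30-min fluorescence change (525/598 nm).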
HP1b binding inh = HP1-beta chromodomain-methylated histone interaction inhibition; actives 0.56% (n = 390,000); Potency, µM (series often up to 114 µM), most hits filed as inhibitors; P83916; AlphaScreen HP1-beta / biotin-H3K9me3 peptide binding; further: nearly all actives have a fitted effect of over 70% in size
Target sequence (P83916 whole entry, looked up): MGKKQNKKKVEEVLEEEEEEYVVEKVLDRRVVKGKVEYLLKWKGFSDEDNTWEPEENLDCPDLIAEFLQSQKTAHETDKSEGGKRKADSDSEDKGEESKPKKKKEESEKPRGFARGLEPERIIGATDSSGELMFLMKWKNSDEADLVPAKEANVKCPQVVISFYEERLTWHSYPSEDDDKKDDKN
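HP1-beta protein (50 nM final) preincubated 30 min at room temperature with biotinylated H3(1-18)K9me3 peptide (50 nM) in PBS pH 7.4, 0.01% Tween-20, then compound added for 30 min. AlphaScreen streptavidin donor/nickel chelate acceptor beads (10 ug/mL final), 30 min dark, luminescence read.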
L3MBTL1 inh = blocks human L3MBTL1; Q9Y468; AlphaScreen L3MBTL1–H3K9me1 peptide binding; Potency, µM (titrated, usually from 57.1 µM), hits mostly inhibitors; actives 0.66% (n = 230,000); further: nearly all actives have a fitted effect of over 60% in size
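L3MBTL1 50 nM + b-AHA-H3(1-15)K9me1 75 nM, 30 min RT; compound added, 30 min RT; streptavidin donor/Ni-chelate acceptor beads 10 ug/mL each final, 30 min RT dark; AlphaScreen read.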
Each line names hits and unclear results; the compound was inactive in the other large screens. An excerpt weighted towards active compounds, which were near 12% of everything screened. The call rests on the fitted dose curve; in most records, active means well fitted curve in the direction sought with a large enough effect; inconclusive means small, poorly fitted or top-dose-only effect, or another doubt; inactive means no such curve, though single readings can be large; an effect the other way counts as inactive or inconclusive.

CC(=O)N[C@@H](Cc1c[nH]c2ccccc12)C(=O)OCC(=O)Nc1cc(C)on1	none (no result: G9a inh, BAZ2B inh, Sfp PPTase inh, L3MBTL1 inh)
C=CCNC(=S)N/N=C(\C)c1ccccn1	JMJD2A Tudor 45µM, BAZ2B inh 4.5µM, Sfp PPTase inh 79µM (no result: L3MBTL1 inh)
COc1ccc(CCN(Cc2ccc(C(C)C)cc2)S(=O)(=O)c2ccc(S(=O)(=O)N(C)C)cc2)cc1OC	none
CCOc1ccccc1C1CC(=O)NC(C)=C1C(=O)OC1CCCCCC1 (configuration not stated)	none (no result: Sfp PPTase inh, L3MBTL1 inh)
COc1ccc(OC)c(C2/C(=C(/O)c3ccc(C)cc3)C(=O)C(=O)N2Cc2ccco2)c1 (configuration not stated)	G9a inh inconclusive
NS(=O)(=O)c1ccc(N/N=C/c2ccc(O)cc2O)c([N+](=O)[O-])c1	BAZ2B inh inconclusive (no result: G9a inh)
COc1ccccc1OCCCSc1nc(-c2ccc(C(C)(C)C)cc2)nc2cc(=O)[nH]n12	JMJD2A Tudor 50.1µM, BAZ2B inh inconclusive, HP1b binding inh 2.24µM (no result: Sfp PPTase inh, L3MBTL1 inh)
Cc1cc(C)cc(NC(=O)CN2CCC(C(=O)c3ccccc3)CC2)c1	none (no result: L3MBTL1 inh)
COc1ccc(N2CCN(C(CNC(=O)OCc3ccccc3)c3ccco3)CC2)cc1 (configuration not stated)	G9a inh 25µM, JMJD2A Tudor 40µM, BAZ2B inh 40µM, HP1b binding inh inconclusive
CNC(=O)c1ccc(Nc2nc(-c3ccccc3)nc3ccccc23)cc1	G9a inh 50µM (no result: L3MBTL1 inh)
COC(=O)c1ccc(-c2ccco2)n1Cc1nc(-c2ccc(OC)c(OC)c2)oc1C	G9a inh inconclusive, BAZ2B inh inconclusive, Sfp PPTase inh 20µM
O=c1oc(CCCO)cc2ccccc12	none (no result: G9a inh, BAZ2B inh, Sfp PPTase inh)
CCOC(=O)C1CCCN(C(=S)NC(=O)c2cc(Br)ccc2Cl)C1 (configuration not stated)	none (no result: Sfp PPTase inh)
CC(=O)c1c(C)[nH]c(C(=O)OCC(=O)Nc2cccc(S(=O)(=O)N(C)C)c2)c1C	BAZ2B inh 50.1µM
Cc1nnc(NC(=O)C2CCN(S(=O)(=O)c3ccc(F)c(F)c3)CC2)o1	JMJD2A Tudor 50.1µM (no result: G9a inh, BAZ2B inh, Sfp PPTase inh)
COc1ccc(NC(=O)CC(=O)Nc2ccc(OC)cc2)cc1	none (no result: G9a inh, BAZ2B inh, Sfp PPTase inh, L3MBTL1 inh)
CCCS(=O)(=O)N1CCN(Cc2ccccc2OCC)CC1	G9a inh inconclusive, JMJD2A Tudor 2.8µM, BAZ2B inh inconclusive, HP1b binding inh inconclusive
N#Cc1nc(-c2ccc([N+](=O)[O-])cc2)oc1N1CCCCC1	none (no result: L3MBTL1 inh)
Cc1cc(C)c(-n2[nH]nnc2=S)c(C)c1	G9a inh 14µM, JMJD2A Tudor 32µM, BAZ2B inh inconclusive, Sfp PPTase inh 28µM
COc1ccc(NC(=O)CN(C)C(=O)CSc2nc3ccccc3s2)cc1	G9a inh inconclusive, L3MBTL1 inh inconclusive (no result: Sfp PPTase inh)
CC1CN(C(=S)c2cccc([N+](=O)[O-])c2)CC(C)O1 (configuration not stated)	G9a inh 6.3µM, JMJD2A Tudor inconclusive, Sfp PPTase inh 50µM, HP1b binding inh inconclusive
Cc1cnc(NC(=O)Nc2ccccc2)c(C)n1	none (no result: L3MBTL1 inh)
c1c[nH]c(CN2CCN(Cc3ncc[nH]3)CC2)n1	JMJD2A Tudor 14µM (no result: G9a inh, BAZ2B inh, Sfp PPTase inh, L3MBTL1 inh)
CC1(C)CC(=O)C/C(=N/Nc2nc3ccccc3s2)C1	G9a inh 50µM, JMJD2A Tudor inconclusive, BAZ2B inh inconclusive
CCN(Cc1ccncc1)Cc1ccc(OC)c(OC)c1	JMJD2A Tudor 25µM, BAZ2B inh inconclusive, Sfp PPTase inh inconclusive, HP1b binding inh inconclusive (no result: G9a inh)
CCn1c(C)cc(/C=C2/SC(=S)NC2=O)c1C	G9a inh inconclusive
Cc1ccc(Nc2ncc3c(n2)CC(c2ccco2)CC3=O)c(C)c1 (configuration not stated)	G9a inh 50µM
O=C(CCN1C(=O)/C(=C/c2ccco2)SC1=S)Nc1ccc(C(=O)O)c(O)c1	G9a inh 22µM, JMJD2A Tudor 50µM, BAZ2B inh 45µM, Sfp PPTase inh 56µM, HP1b binding inh 50µM (no result: L3MBTL1 inh)
CC(=O)Nc1ccc(S(=O)(=O)NNC2=NS(=O)(=O)c3ccccc32)cc1	BAZ2B inh 70.8µM (no result: L3MBTL1 inh)
CC(=O)N1CCc2c(sc3c2c(=O)n(-c2cccc(Cl)c2)c(=O)n3Cc2ccc(F)cc2Cl)C1	none (no result: Sfp PPTase inh, L3MBTL1 inh)
O=C(CSc1nccn1-c1ccccc1)N1CCc2ccccc21	G9a inh inconclusive, BAZ2B inh inconclusive (no result: L3MBTL1 inh)
COc1cc(/C=N/n2c(C)n[nH]c2=S)ccc1OCc1ccc(F)cc1	G9a inh 1.26µM, JMJD2A Tudor 79.4µM
O=C(CNC1=NCCC1)c1ccc(Cl)cc1	G9a inh 28µM
S=c1[nH]nc(-c2ccc3ncccc3c2)n1-c1ccc2c(c1)OCCO2	G9a inh 2.2µM, JMJD2A Tudor inconclusive, Sfp PPTase inh 79µM
CC(=O)Nc1ccc([C@H]2[C@H](C)CC[C@H]3C(=O)N4[C@@H](CC[C@@H](C)[C@@H]4c4ccc(NC(C)=O)cc4)C(=O)N32)cc1	G9a inh inconclusive, BAZ2B inh 56µM (no result: JMJD2A Tudor, HP1b binding inh)
CC(C)(C)c1csc(NC(=O)Cc2cccs2)n1	G9a inh 50µM, BAZ2B inh 50µM
CSc1ccccc1NC(=O)CN(C)CC(=O)c1c(C)[nH]c2ccccc12	G9a inh inconclusive (no result: Sfp PPTase inh)
CCOC(=O)C1=C(C)OC(N)=C(C#N)C1c1ccc(OC)c(CSc2ccccn2)c1 (configuration not stated)	G9a inh 22µM, JMJD2A Tudor inconclusive, BAZ2B inh inconclusive
CCCN(CCC)C1=CC(=[N+]2CCCC2)CC(C)(C)C1	G9a inh 1.8µM, JMJD2A Tudor inconclusive
CC1=C(C)CC(C(=O)NCc2cccc(Cl)c2)C(C(=O)O)C1 (configuration not stated)	none (no result: G9a inh, JMJD2A Tudor, HP1b binding inh)
CCCN(Cc1cc2ccc(C)cc2[nH]c1=O)C(=O)c1ccccn1	G9a inh 31.6µM, Sfp PPTase inh inconclusive
CCCCCC(=O)NNC(=S)NC(=O)c1ccc([N+](=O)[O-])cc1	G9a inh 2.5µM, JMJD2A Tudor inconclusive, Sfp PPTase inh 35µM, HP1b binding inh inconclusive
O=C(COC(=O)C1CC(O)CN1S(=O)(=O)c1ccc(Cl)cc1)c1ccccc1 (configuration not stated)	Sfp PPTase inh inconclusive
Cc1nnc(NC(=O)c2cc3ccccc3o2)s1	none (no result: L3MBTL1 inh)
CCSc1n[nH]c2nc3c(c(=O)n12)C1(CCCCC1)Cc1ccccc1-3	none (no result: G9a inh)
